This is a sample that favours compounds with a hit; in the whole collection about 1.5% have one here.
FID counter = counter-screen for HCV NS3 helicase inhibitors: DNA intercalator displacement; DNA fluorescent intercalator displacement, fluorescence; inhibition, % at 7.9 µM; 290,000 tested, 0.17% active; in the data active means inhibition above about 37%;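 further: 0% = vehicle and 100% = reference compound; higher means more ethidium bromide displaced from hairpin DNA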
NRP1-CendR mod = modulators of CendR peptide binding to human neuropilin-1; O14786; FAM-RPARPAR peptide binding to NRP-1, fluorescence polarization; inhibition, % at 25 µM; 360,000 tested, 0.85% active; AID 602438;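 active means inhibition or corrected inhibition above about 18%, plus a signal ratio from 0.5 to 1.5, limit read from the data, passing the limit was not always enough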
RAD52 inh = inhibitors of human RAD52 DNA annealing. 360,000 tested, 0.46% active. recombinant RAD52 DNA annealing, FRET fluorescence. inhibition, % at 18.7 µM;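 active means every replicate showing at least 50% inhibition; inconclusive means mean inhibition at least 50% but not in every replicate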
Glyco luc inh = N-linked glycosylation inhibition; D54 ERlucT glycosylation luciferase reporter, 24 h; percent of 100 nM tunicamycin response; reporter increase, % at 12.5 µM; 360,000 tested, 0.23% active;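 active means mean luciferase reporter signal, scaled so untreated is 0 and the glycosylation-blocking control 100, at or above a set limit in every replicate; inconclusive means mean reaches the limit but not every replicate does; inactive means mean below the limit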;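 further: luciferase carries N-glycosylation sites so blocking glycosylation raises the light; 0% = median of neutral control wells and 100% = median of 100 nM tunicamycin wells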
RAD54 inh = inhibitors of human RAD54 branch migration; Q92698; AID 602329; inhibition, % at 10.4 µM; 360,000 tested, 0.14% active; RAD54 Holliday junction branch migration, FAM/BHQ fluorescence;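 active means mean normalized replicate activity at least 40 and at least half of replicates scoring 40 or more; inconclusive means only one of the two criteria met; inactive means mean below 40 and under half of replicates reaching 40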;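 further: 0% = median of neutral control wells and 100% = median of positive control wells; inhibitors cause a drop in the FAM fluorescence signal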
Target sequence (Q92698 whole entry, looked up): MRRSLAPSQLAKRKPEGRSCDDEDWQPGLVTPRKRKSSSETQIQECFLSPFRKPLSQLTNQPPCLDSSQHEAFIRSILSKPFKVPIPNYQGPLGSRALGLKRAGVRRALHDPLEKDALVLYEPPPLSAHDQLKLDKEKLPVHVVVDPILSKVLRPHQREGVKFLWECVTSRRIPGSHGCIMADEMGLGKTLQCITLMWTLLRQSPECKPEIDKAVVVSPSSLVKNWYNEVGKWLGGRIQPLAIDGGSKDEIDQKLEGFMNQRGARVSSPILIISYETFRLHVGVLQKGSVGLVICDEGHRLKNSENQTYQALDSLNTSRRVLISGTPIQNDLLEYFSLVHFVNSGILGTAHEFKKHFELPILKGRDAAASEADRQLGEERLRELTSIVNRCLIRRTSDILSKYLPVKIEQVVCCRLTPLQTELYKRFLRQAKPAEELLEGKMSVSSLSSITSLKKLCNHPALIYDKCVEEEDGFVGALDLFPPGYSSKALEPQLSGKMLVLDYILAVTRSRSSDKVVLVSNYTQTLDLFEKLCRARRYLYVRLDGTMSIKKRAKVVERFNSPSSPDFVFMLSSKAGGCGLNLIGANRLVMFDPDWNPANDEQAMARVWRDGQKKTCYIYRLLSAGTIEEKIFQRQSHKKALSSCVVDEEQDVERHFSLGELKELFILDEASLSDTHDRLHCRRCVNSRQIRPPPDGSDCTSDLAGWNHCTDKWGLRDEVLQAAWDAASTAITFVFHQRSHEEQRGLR
miR122 inh = miR-122 inhibition in Huh7 cells | Huh7 miR-122 Renilla luciferase sensor, 48 h; neutral wells = 0, positive control = 100 | activation (reporter increase), % at 12.5 µM | 340,000 tested, 0.3% active | AID 602342;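 active means mean replicate activation score at least 90 and every replicate individually at or above 90; inconclusive means only one of the two criteria met; inactive means neither criterion met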;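 further: higher luciferase means less miR-122 activity so hits act as miR-122 inhibitors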
An asterisk follows results filed as active; ? = inconclusive; · = no result given; ! = a repeat was not active; [ ] = dose if it differs, or a comment.

SMILES	FID counter	NRP1-CendR mod	RAD52 inh	Glyco luc inh	RAD54 inh	miR122 inh
Cc1cc(C)cc(N(C(=O)CNC(=O)c2ccco2)C(C(=O)NC2CCCCC2)c2ccncc2)c1 (configuration not stated)	-38.0	21.5*	-7.1	0.8	-2.1	-7.6
Cc1noc(C)c1NC(=O)Nc1ccc2c(c1)C(=O)N([C@H](C)CO)C[C@@H](C)[C@H](CN(C)CC1CCCCC1)O2	·	·	-1.6	·	6.3	-3.2[16.7 µM]
Cn1c(=O)c2c(-c3ccccc3)n(-c3cccc(O)c3)cc2n(C)c1=O	·	5.7	-33.9	4.6	-6.0	-2.5
CCCNC(=O)N1[C@H](CO)[C@H](c2ccccc2)C12CN(C(=O)c1cccnc1)C2	·	·	4.3	·	·	·
CC(C)(CNC(=S)NCCc1ccccc1)CNC(=S)NCCc1ccccc1	-16.0	-4.6	-21.4	-10.5	0.9	279.8*
Cn1nc(C(=O)NCC(c2cccs2)N2CCOCC2)c2ccccc2c1=O (configuration not stated)	·	27.0*	-10.0	4.3	·	-5.9
O=C(CSc1nnc(C2CC2)n1-c1ccccc1)N1CCNC1=O	·	19.9*	-3.4	1.8	-6.2	-3.9
Cc1ccc(S(=O)(=O)N(C)C[C@@H]2Oc3ccc(NC(=O)Nc4ccc(C(F)(F)F)cc4)cc3CC(=O)N([C@H](C)CO)C[C@@H]2C)cc1	·	·	15.4	·	17.8	122.7*[16.7 µM]
CCOC(=O)N1CCN(C(=O)CNC(=O)c2ccc(Br)cc2)CC1	-9.8	26.9*	-0.5	0.6	2.0	0.8
CNC[C@H]1Oc2ccc(NC(=O)Nc3ccc(C(F)(F)F)cc3)cc2CC(=O)N([C@@H](C)CO)C[C@H]1C	·	·	9.3	·	-0.5	-12.6[16.7 µM]
COc1ccc(CNC(=O)C[C@H]2C=C[C@@H](NC(=O)c3cccc(F)c3)[C@@H](CO)O2)cc1	·	·	-11.9	·	6.0	·
CC1CC(C)CN(C(=O)CSC2=Nc3ccccc3C3=NC(Cc4c[nH]c5ccccc45)C(=O)N23)C1 (configuration not stated)	-20.2	1.6	·	-0.1	8.0	211.9*
Cc1noc(C)c1S(=O)(=O)Nc1ccc2c(c1)C(=O)N([C@H](C)CO)C[C@H](C)[C@@H](CN(C)C(=O)CCCN(C)C)OCCCC[C@H](C)O2	·	·	·	·	3.5	-4.7[16.7 µM]
C=CCn1c(SCC(=O)O)nc2sc(CC)cc2c1=O	7.6	26.4*	-8.7	1.8	·	-6.1
C#CCOCCOCCOCCNc1nc(N2CCN(C(=O)[C@H](CCCCN)n3cc([C@@H](N)CO)nn3)CC2)nc(N2CCN(C(=O)[C@H](Cc3ccc(O)cc3)n3cc([C@@H](N)CC(C)C)nn3)CC2)n1	54.1*	19.1	17.8	-1.8	-12.8	-4.7
CO[C@@H]1CN(C)C(=O)c2ccc(NC(=O)NC(C)C)cc2OC[C@H](C)N(Cc2ccccn2)C[C@@H]1C	·	·	10.6	·	-1.5	·
C/C(=N/NC(=O)c1cc(-c2ccc(Br)s2)[nH]n1)c1ccco1	-0.5	36.3*	-18.8	-0.1	·	·
CCc1nnc(NC(=O)c2c(OC)cccc2OC)s1	-0.3	-12.3	·	-0.2	-3.6	-2.0
O=C(Nc1ccc(Cl)cc1)N1[C@@H]2CNC[C@H]1C2c1ccc(-c2ccccc2)cc1 (some centres not stated)	·	·	57.6*!	·	·	·
Cc1ccc(CNC(=O)Cn2ccc(NC(=O)OCc3ccccc3)nc2=O)o1	·	7.1	·	-0.8	-4.7	-7.5
COc1ccccc1CNC(=O)c1cc(-c2ccccc2)nn1Cc1cc(C)no1	·	27.4*	-9.1	-5.1	8.4	-1.9
Cc1ccccc1NC(=S)N1CCCC(c2nc3ccccc3[nH]2)C1 (configuration not stated)	-6.9	23.4*	-11.4	0.2	-6.5	·
Cc1ccccc1NC(=O)Nc1ccc2c(c1)C(=O)N(C)[C@H]1CC[C@H](CC(=O)NCC3CC3)O[C@H]1CO2	·	·	-5.8	·	-2.3	227.8*[16.7 µM]
Cc1ccc(Cl)cc1NC(=O)COC(=O)CCN1C(=O)C2CC=CCC2C1=O (configuration not stated)	·	5.1	-11.2	1.4	-3.4	-1.1
COc1ccccc1NS(=O)(=O)c1cc(NC(=S)Nc2cc(C)cc(C)c2)ccc1Cl	-0.5	7.3	-37.0	-2.4	·	·
SMILES	FID counter	NRP1-CendR mod	RAD52 inh	Glyco luc inh	RAD54 inh	miR122 inh
Cc1ccc(CN2C(=O)CCC2C(=O)NC2CC2)cc1 (configuration not stated)	0.1	26.5*	·	5.0	-4.9	-2.6
COc1ccc(S(=O)(=O)Nc2ccc3c(c2)CC(=O)N([C@H](C)CO)C[C@H](C)[C@@H](CN(C)C(=O)Nc2ccc4c(c2)OCO4)O3)cc1	·	·	-16.0	·	4.9	9.3[16.7 µM]
Cc1ccc(S(=O)(=O)N[C@H]2CC[C@@H](CC(=O)N3CCN(c4ccccc4)CC3)O[C@@H]2CO)cc1	·	·	1.0	·	-7.3	·
Cc1ccc(C(=O)Nc2nnc([C@H]3C[C@H](O)[C@@H](CO)O3)s2)cc1	·	30.0*	-0.1	3.3	2.2	-3.6
COc1ccc2c3c([nH]c2c1)[C@@H](CO)N(C)CC31CN(S(=O)(=O)c2ccc(C)cc2)C1	·	·	-11.8	·	·	·
CCOc1ccc(NCc2cccn2-c2nnc(N3CCC(C(=O)NCCCN4CCCCC4)CC3)s2)cc1	32.1	10.2	23.6	-4.7	8.5	-3.4
COCCn1c(SCc2cc(=O)n3ccsc3n2)nnc1-c1ccncc1	-4.6	-9.8	-7.4	-0.9	·	·
Cc1noc(C)c1NC(=O)Nc1ccc2c(c1)C(=O)N([C@H](C)CO)C[C@@H](C)[C@@H](CN(C)C(=O)Nc1ccccc1)O2	·	·	·	·	·	-0.6[16.7 µM]
CCN(CC)CCN1CCN(c2cnc(C)cn2)CC1	·	22.9*	-6.4	-1.7	8.1	5.0
CCCN1C[C@H](C)[C@H](OC)CN(C)C(=O)c2cc(NC(=O)c3ccno3)ccc2OC[C@@H]1C	·	·	0.7	·	-8.1	·
CC(C)NC(=O)N[C@H]1CC[C@@H](CCn2cc(-c3ccc(F)cc3)nn2)O[C@H]1CO	·	·	0.5	·	-16.7	·
CC1CN(C(=O)c2ccc(CNS(=O)(=O)c3cccc(Cl)c3)cc2)CC(C)O1 (configuration not stated)	-24.3	28.5*	-2.7	-1.8	16.1	·
CCCCNC(=S)N1CCn2cccc2C1c1ccc(F)cc1 (configuration not stated)	-3.0	-12.3	-58.5	-7.0	·	·
COc1ccc2c(c1)OC[C@H]1[C@H]2N2C(=O)c3cc(OC)c(OC)cc3NC(=O)[C@@]2(C)[C@H]1c1ccccc1	·	-8.7	-64.6	47.3*	5.4	-18.0
CN(C)c1ncnc2c1ncn2C1CCCO1 (configuration not stated)	·	26.2*	-7.5	2.4	3.4	-2.9
COC(=O)C[C@H]1c2cc(F)ccc2S(=O)(=O)N1Cc1ccccc1OC	·	-2.6	-20.5	1.6	4.4	·
COc1ccc(C(C)(C)C)cc1NC(=O)c1c(C)noc1C	-15.1	9.6	·	0.7	7.6	-0.5
CC(=O)n1c2ccccc2c2c1c1ccccc1n2C	2.0	38.5*	·	4.3	-6.8	-4.0
CCC1CCCCN1CCCNC(=O)C1CCCN(S(=O)(=O)N2CC(C)CC(C)C2)C1 (configuration not stated)	32.1	27.3*	-48.6	1.5	-2.8	2.8
O=C(NCc1cccs1)c1ccc(Cl)c(S(=O)(=O)N2CCOCC2)c1	·	30.8*	-4.6	0.0	-1.4	14.2

Screens deposited in PubChem BioAssay by several laboratories.
